Source: PubChem BioAssay
PrP UTR inh = inhibition of PrP 5' UTR reporter expression. cell-based PrP 5' UTR mRNA reporter, plate reader. inhibition, % (no concentration beside the values). 0.35% of 340,000 active; in the data active means inhibition above about 52%; further: 0 = median of the neutral control wells
PrPC TRFRET = inhibitors of human cell surface prion protein PrPC, primary screen, cell-based, TR-FRET. Major prion protein (Homo sapiens), P04156. TR-FRET read-out. inhibition, % at 13.8 µM. 0.43% of 370,000 active; in the data active means inhibition above about 24%; further: 0% = median of the test wells and 100% = reference compound wells
MazEF act = activators of E. coli MazEF toxin-antitoxin RNase, primary screen, biochemical, fluorescence, uHTS; FAM/BHQ RNA-DNA oligo cleavage fluorescence, 5 h; activation, % at 20 µM; 0.32% of 350,000 active; in the data active means activation above about 50%
Target sequence (P0AE70 whole entry, looked up): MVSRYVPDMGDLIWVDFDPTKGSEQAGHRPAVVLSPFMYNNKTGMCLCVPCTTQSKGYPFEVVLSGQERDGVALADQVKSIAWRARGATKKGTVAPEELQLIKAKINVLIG
PriA SSB inh = inhibitors of Klebsiella pneumoniae PriA binding to SSB C-terminal tail, primary screen, biochemical, AlphaScreen | PriA–SSB C-terminal tail interaction (Klebsiella pneumoniae) | AlphaScreen SSBct-PriA binding, biotinylated peptide | inhibition, % at 33 µM | 0.6% of 430,000 active | AID 1272365, 2023; in the data active means inhibition mostly above about 37%, no sharp cut-off; inactive means mostly below about 20%;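 further: plate controls were negative control peptide for no effect and reference peptide for full effect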
PfHsp40 rescue = rescue of yeast from PfHsp40 toxicity, primary screen, S. cerevisiae, ATP luminescence; S. cerevisiae expressing PfHsp40, growth rescue; growth rescue, % at 12.5 µM; 0.68% of 340,000 active; in the data active means growth rescue above about 28%, passing the limit was not always enough;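 further: yeast W303a lacking pdr1 and pdr3 grown in galactose medium; growth measured after three days at 30 °C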
Starred values were filed as active, the others as inactive. This is a sample that favours compounds with a hit; in the whole collection about 1.8% have one here.

Results for CCOc1ccc(OCCN(C)Cc2ccccc2)cc1 ?
PrP UTR inh: -15.3; PrPC TRFRET: 1.4; MazEF act: 2.0; PriA SSB inh: -12.9; PfHsp40 rescue: -1.2

Results for COc1cccc(-c2csc(=Nc3ccc(Cl)cc3)n2N2CCOCC2)c1 ?
PriA SSB inh: 68.0*

Results for CCCCCCNC(=O)CC(c1ccccc1)c1cc(Br)ccc1O (stereo not given) ?
PrP UTR inh: -5.4; PrPC TRFRET: 10.3; MazEF act: 4.4; PriA SSB inh: -11.6; PfHsp40 rescue: 39.6*

Results for COc1cc(OC)c(C(=O)N/N=C/c2ccoc2)cc1OC ?
PrP UTR inh: -4.0; PrPC TRFRET: -2.9; MazEF act: -1.4; PfHsp40 rescue: -2.0

How did O=c1oc(-c2ccccc2)cc2ccccc12 do in these assays?
PrPC TRFRET: 1.5; PriA SSB inh: -18.0

How did Cc1cc(C)n(-c2ccc(C(=O)OCC(=O)N(CC(C)C)C3CCS(=O)(=O)C3)cc2)n1 (stereo not given) do in these assays?
PrP UTR inh: -23.7; PrPC TRFRET: 1.1; MazEF act: 3.8; PriA SSB inh: 8.0; PfHsp40 rescue: -0.3

Results for O=C(c1ccc(CSCc2ccccc2F)o1)N1CCN(c2ccc(N3CCOCC3)nn2)CC1 ?
PrP UTR inh: -2.0; PrPC TRFRET: -7.2; MazEF act: 0.1; PriA SSB inh: 95.6*; PfHsp40 rescue: -0.5

What do the screens show for `COc1cc(OC)cc(C(=O)NCCc2ccc3c(c2)CCCN3C)c1`?
PriA SSB inh: 59.0*

How did COc1cccc(Nc2nc(-c3ccccc3O)nc3ccccc23)c1 do in these assays?
PrP UTR inh: -14.1; PrPC TRFRET: 0.3; MazEF act: 74.7*; PriA SSB inh: -16.2; PfHsp40 rescue: 0.9

Results for Cc1ccc(C)c(S(=O)(=O)N2CCN(Cc3ccc(O)c4ncccc34)CC2)c1 ?
PrP UTR inh: 26.6; PrPC TRFRET: 8.0; MazEF act: -4.3; PriA SSB inh: -1.6; PfHsp40 rescue: 322.8*

How did O=C(NCCc1ccncc1)[C@H]1CC(=O)N(C2CCOCC2)C1 do in these assays?
PriA SSB inh: -10.0

How did CCn1c(Cc2ccc(OC)cc2)nnc1SCc1nc2ccccc2c(=O)[nH]1 do in these assays?
PrP UTR inh: -3.9; PrPC TRFRET: 6.2; MazEF act: 7.0; PriA SSB inh: 1.6; PfHsp40 rescue: -0.9

Results for O=c1[nH]c(O)c(C=NC2CCCCC2)c(=O)[nH]1 ?
PrP UTR inh: -10.3; PrPC TRFRET: 9.1; MazEF act: -2.5; PriA SSB inh: -2.9; PfHsp40 rescue: -0.9

Results for CCOc1cc(S(=O)(=O)NC2CCCCC2)ccc1F ?
PrP UTR inh: -33.8; PrPC TRFRET: 1.4; MazEF act: 2.7; PriA SSB inh: -4.4; PfHsp40 rescue: 88.9*

How did COc1ccc(Cl)cc1-c1n[nH]c(=S)n1C1CCCCC1 do in these assays?
PrP UTR inh: 6.8; PrPC TRFRET: 23.1; MazEF act: 3.3; PriA SSB inh: 20.1; PfHsp40 rescue: 1.6

Results for O=C(CSc1ccc(-c2cccnc2)nn1)Nc1ccc(Br)cc1 ?
PrP UTR inh: -16.9; PrPC TRFRET: 5.1; MazEF act: 6.3; PriA SSB inh: -12.0; PfHsp40 rescue: -1.5

How did O=C(Nc1nnc(S(=O)(=O)Cc2ccc(F)cc2)s1)c1ccccc1F do in these assays?
PrP UTR inh: -12.0; PrPC TRFRET: 0.8; MazEF act: -5.8; PriA SSB inh: 5.0; PfHsp40 rescue: 45.4*

What do the screens show for `CN(C)c1ccc(N=Cc2nc(-c3ccccc3)oc2O)cc1`?
PrP UTR inh: 19.7; PrPC TRFRET: -4.7; MazEF act: 245.9*; PriA SSB inh: -2.5; PfHsp40 rescue: 0.0

What do the screens show for `CCOc1cc(/C=N/NC(=O)c2cccs2)ccc1OC(=O)N1CCOCC1`?
PrP UTR inh: -12.6; PrPC TRFRET: -3.4; MazEF act: -5.7; PfHsp40 rescue: -1.1

What do the screens show for `COc1ccc(CN2CCN(Cc3c[nH]c4ccccc34)CC2)cc1OC`?
PrPC TRFRET: -4.7; MazEF act: -5.8

Results for CCCCCc1ccc(S(=O)(=O)Nc2cc(C)ccn2)cc1 ?
PrP UTR inh: -19.3; PrPC TRFRET: -1.8; MazEF act: -0.3; PriA SSB inh: -3.1; PfHsp40 rescue: 1.0

Results for CC(=N)C1=C(O)CC(c2ccccc2)CC1=O (stereo not given) ?
PrP UTR inh: -12.8; PrPC TRFRET: -0.4; MazEF act: -1.2; PriA SSB inh: -12.7; PfHsp40 rescue: -1.0

What do the screens show for `O=C(CN1C(=O)C2C3C=CC(C3)C2C1=O)N1CCOCC1` (stereo not given)?
PriA SSB inh: -15.0

What do the screens show for `CC(C)CS(=O)(=O)Nc1ccc2c(c1)CC(=O)N2C`?
PriA SSB inh: 16.0

How did CCCCn1c(=O)[nH]c(=O)c2c1nc(CN1C(=O)c3ccccc3S1(=O)=O)n2CCC do in these assays?
PrP UTR inh: -4.6; PrPC TRFRET: 12.1; MazEF act: -12.8; PriA SSB inh: 6.3; PfHsp40 rescue: -0.4

What do the screens show for `O=[N+]([O-])c1ccc(-c2nc(Nc3cccc(O)c3)c3ccccc3n2)cc1`?
PrPC TRFRET: -33.8; MazEF act: 123.2*; PriA SSB inh: -15.3; PfHsp40 rescue: 0.0

How did Cc1cccc(C)c1NC(=O)COC(=O)c1ccc([N+](=O)[O-])o1 do in these assays?
PrP UTR inh: -15.8; PrPC TRFRET: -20.3; MazEF act: 4.8; PriA SSB inh: -10.1; PfHsp40 rescue: 32.3*

How did CN1CCN(S(=O)(=O)c2cccc(C(=O)Nc3nc(-c4ccccn4)cs3)c2)CC1 do in these assays?
PriA SSB inh: 123.5*

How did CCOC(=O)c1ccc(NC(=O)c2c(O)c3sccc3n(C)c2=O)cc1 do in these assays?
PriA SSB inh: -7.0

What do the screens show for `Cc1cccc(N2CCN(C(=O)c3cc(S(=O)(=O)N4CCOCC4)cn3C)CC2)c1C`?
PrP UTR inh: -17.9; PrPC TRFRET: 0.3; MazEF act: 5.6; PriA SSB inh: -8.4; PfHsp40 rescue: 1.0

How did Cc1ccc2c(C)c(C(=O)Nc3c(C)n(C)n(-c4ccccc4)c3=O)oc2c1C do in these assays?
PrP UTR inh: -17.7; PrPC TRFRET: 4.0; MazEF act: 7.0; PriA SSB inh: -10.2; PfHsp40 rescue: 0.7

What do the screens show for `Cc1cccc(N2CCN(CC(=O)N(C)Cc3ccccc3)CC2C)c1` (stereo not given)?
PrP UTR inh: -6.8; PrPC TRFRET: 2.4; MazEF act: -6.5; PriA SSB inh: 1.6; PfHsp40 rescue: 43.6*

What do the screens show for `CC(=O)Nc1nc2cc3c(cc2s1)OCO3`?
PrP UTR inh: -33.8; PrPC TRFRET: 4.6; MazEF act: 14.4; PriA SSB inh: 2.6; PfHsp40 rescue: 0.5

How did O=C(NCCCn1ccnc1)/C(=C\c1ccco1)NC(=O)c1ccco1 do in these assays?
PrP UTR inh: -18.5; PrPC TRFRET: -0.4; MazEF act: 2.9; PriA SSB inh: -6.6; PfHsp40 rescue: -0.1
